{"source": "PubChem BioAssay AID1347416", "about": "(National Center for Advancing Translational Sciences (NCATS), 2020)", "note": "Screen size: about 4,100 compounds; about 1,600 (39%) were called active. Not shown: some 25% with an inconclusive outcome. Calls follow the shape of the dose curve; as a rule, active = well fitted inhibition curve with a large enough effect; inconclusive = small, poorly fitted or top-dose-only effect; inactive = no such curve, though single readings can be large or run the other way. The list shows a part of the results. % is scaled to controls: 0 for no effect and ±100 for the full control effect; potency is read from the fitted curve at half-maximal effect.", "data": [{"assay": "qHTS Validation assay for Inhibitors of Plasmodium falciparum Dd2 growth in vitro; also: nearly all actives have a fitted effect of over 70% in size", "conditions": "P. falciparum Dd2 in RBCs, SYBR Green growth, 72 h; series mostly up to 28.7 µM; activity change, negative = inhibition: at the top concentration", "how_it_was_run": "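P. falciparum Dd2-infected red blood cells (2.5% hematocrit, 0.3% parasitemia) grown 72 h at 37 °C under 5% O2 with compounds in a titration, 29 uM to 0.5 nM final. Growth read as SYBR Green-1 fluorescence after ~16 h lysis; artesunate 300 nM as positive control.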", "values": [{"smiles": "COc1cc(OC)c(OC)cc1CN1CCc2nc(N(C)C)[nH]c(=O)c2CC1", "activity change, negative = inhibition": "3.94% (inactive)"}, {"smiles": "O=C(c1ccccc1F)N1CCCC2(C1)NC(=O)N(Cc1cccc(Cl)c1)C2=O", "note": "(stereo unspecified)", "activity change, negative = inhibition": "-0.29% (inactive)"}, {"smiles": "Cc1ccc(Oc2ccc(NC(=O)c3ccco3)cc2)cc1", "Potency": "10.6 µM (active)"}, {"smiles": "CC(C)CN1C(=O)c2cccn2CC1CNC(=O)c1ccccc1", "note": "(stereo unspecified)", "activity change, negative = inhibition": "11.3% (inactive)"}, {"smiles": "COc1ccc(CCNc2ncnc3c2cnn3-c2ccc(F)cc2)cc1", "activity change, negative = inhibition": "22.9% (inactive)"}, {"smiles": "OC(CN1CCC(Cc2ccc(F)cc2)CC1)c1ccc(Cl)cc1", "note": "(stereo unspecified)", "activity change, negative = inhibition": "-97.7% (inactive)"}, {"smiles": "O=C(COc1ccc(Cl)cc1)NCCc1csc(-c2cccc(F)c2)n1", "activity change, negative = inhibition": "-1.83% (inactive)"}, {"smiles": "CCCn1cc(SCC(=O)NCc2ccco2)c2ccccc21", "Potency": "8.41 µM (active)"}, {"smiles": "CC(=O)Nc1ccc2nnc(-c3ccc(C(=O)N4CCCCCC4)cc3)n2c1", "Potency": "8.41 µM (active)"}, {"smiles": "Cn1cnnc1-c1nn(C)c2c1CN(C(=O)c1cc3ccccc3[nH]1)CC2", "activity change, negative = inhibition": "-20.5% (inactive)"}, {"smiles": "Cc1ccc(C)c(NC(=O)CN(C)C(=O)c2ccc(-c3ccc(Cl)cc3)o2)c1", "Potency": "4.73 µM (active)"}, {"smiles": "O=C(NN1C(=O)C2C(C1=O)C1C=CC2C12CC2)c1cccnc1", "note": "(stereo unspecified)", "activity change, negative = inhibition": "36.4% (inactive)"}, {"smiles": "O=C(Cc1ccccc1)N1CCCC2(CC(c3ccccn3)=NO2)C1", "note": "(stereo unspecified)", "activity change, negative = inhibition": "39% (inactive)"}, {"smiles": "COc1cc(NS(=O)(=O)c2cnc(N)nc2)cc(OC)c1", "activity change, negative = inhibition": "0% (inactive)"}, {"smiles": "CCc1noc(-c2cccn3c(CNC(=O)c4ccc(Cl)cc4)nnc23)n1", "activity change, negative = inhibition": "16.2% (inactive)"}, {"smiles": "O=C(NCc1cccs1)c1ccc(CN2C(=O)NC3(CCS(=O)(=O)CC3)C2=O)cc1", "activity change, negative = inhibition": "-5.88% (inactive)"}, {"smiles": "Oc1[nH]c2ccccc2c1N=NC(=S)N1CCOCC1", "Potency": "2.11 µM (active)"}, {"smiles": "Cc1cc(Nc2ccc3ccccc3c2)n2ncnc2n1", "Potency": "0.596 µM (active)"}, {"smiles": "Cc1cccc(CN2CCCN(Cc3ccncc3)C(c3ccccc3)CC(=O)NCC2)c1", "note": "(stereo unspecified)", "Potency": "4.22 µM (active)"}, {"smiles": "COCCN1C(=O)CS(=O)(=O)C12CCN(C(=O)c1cc(C)ccc1C)CC2", "activity change, negative = inhibition": "-2.68% (inactive)"}, {"smiles": "Cc1c(Cl)cccc1Nc1nn2c(=O)c3ccc(C(=O)NCCc4ccccc4)cc3nc2s1", "Potency": "7.5 µM (active)"}, {"smiles": "O=C(c1ccc(-c2ncc3cnc(-c4cccc(F)c4)cn23)cc1)N1CCc2cccnc21", "activity change, negative = inhibition": "-17% [at 43.1 µM] (inactive)"}, {"smiles": "O=C(NC1=C(Nc2ccc(Cl)cc2)C(=O)c2ccccc2C1=O)c1ccccc1", "Potency": "0.473 µM (active)"}, {"smiles": "CCc1noc(-c2cccn3c(CNC(=O)COc4ccc(F)cc4)nnc23)n1", "activity change, negative = inhibition": "38.7% (inactive)"}, {"smiles": "COCc1nncn1C1CCN(C(=O)c2ccc(C)c(C)c2)CC1", "activity change, negative = inhibition": "26.5% (inactive)"}, {"smiles": "Cc1cc(C(=O)CN2C(=O)NC(C)(c3cccc(Br)c3)C2=O)c(C)n1Cc1ccco1", "note": "(stereo unspecified)", "Potency": "13.3 µM (active)"}, {"smiles": "CCOC(=O)c1c(NC(=O)C[n+]2ccc(N(C)C)cc2)sc(C)c1C", "Potency": "1.33 µM (active)"}, {"smiles": "COC(=O)c1ccccc1NC(=O)Cn1c(=O)n(CCCC(=O)NCc2ccccc2Cl)c(=O)c2ccccc21", "activity change, negative = inhibition": "-14.9% (inactive)"}, {"smiles": "O=C(Nc1ccc(Br)cc1F)c1cc(S(=O)(=O)NC2CCCC2)ccc1F", "activity change, negative = inhibition": "4.64% (inactive)"}, {"smiles": "Cc1ccc(NC(=O)N2CCC(N3C(=O)C4(CCCCC4)C3c3ccncc3)CC2)cc1C", "note": "(stereo unspecified)", "Potency": "7.5 µM (active)"}, {"smiles": "COc1cccc(NC(=O)Nc2cccc(C(=O)O)c2)c1", "activity change, negative = inhibition": "27.9% (inactive)"}, {"smiles": "CS(=O)(=O)c1ccc(C(=O)Nc2ccc(-c3nc4ccccc4[nH]3)cc2)cc1", "Potency": "7.5 µM (active)"}, {"smiles": "COc1ccc(S(=O)(=O)N2CCC(Oc3ncccc3C(=O)N3CCOCC3)C2)cc1", "note": "(stereo unspecified)", "activity change, negative = inhibition": "17.3% (inactive)"}, {"smiles": "CN1CCC(Nc2ncc3ncnc(Nc4ccc(F)c(Cl)c4)c3n2)CC1", "Potency": "10.6 µM (active)"}, {"smiles": "Fc1ccccc1Cn1nnc2c(-n3ccnc3)ncnc21", "activity change, negative = inhibition": "4.31% (inactive)"}, {"smiles": "COc1ccc(CCNC(=O)c2cc3c(=O)n4cccc(C)c4nc3n(CC3CCCO3)c2=N)cc1", "note": "(stereo unspecified)", "activity change, negative = inhibition": "12.4% (inactive)"}, {"smiles": "O=C1NC2(CN(Cc3ccc(F)cc3)C2)Oc2ccccc21", "activity change, negative = inhibition": "-14.2% [at 43.1 µM] (inactive)"}, {"smiles": "C#CCNC(=O)C[C@@H]1c2nc(NC(=O)OCC=C)sc2C[C@@H]2[C@](C)(CO)[C@H](O)CC[C@]21C", "Potency": "15 µM (active)"}, {"smiles": "COc1ccc(-c2ccc3nnc(CNC(=O)Cc4cccc(F)c4)n3n2)cc1", "activity change, negative = inhibition": "38.7% (inactive)"}, {"smiles": "CC1(c2ccccc2)N(Cc2cccnc2)C(=O)OC12CCN(C(=O)Cc1ccc(Cl)cc1)CC2", "note": "(stereo unspecified)", "Potency": "13.3 µM (active)"}, {"smiles": "CCCNC(=O)N1CCC(N2C(=O)[C@H](OCCOC)[C@@H]2c2ccncc2)CC1", "activity change, negative = inhibition": "4.94% (inactive)"}, {"smiles": "O=C(Cc1cccc(F)c1)N1CCCC(Cc2nc(C3CCOCC3)no2)C1", "note": "(stereo unspecified)", "activity change, negative = inhibition": "-15.4% (inactive)"}, {"smiles": "CN1CCCCC(CC(=O)NCCc2ccccc2)C1=O", "note": "(stereo unspecified)", "activity change, negative = inhibition": "19.6% (inactive)"}, {"smiles": "CC(=O)C1=C(c2ccc(Cl)cc2)N(C(C)=O)n2c(nnc2C2CCCCC2)S1", "Potency": "4.73 µM (active)"}, {"smiles": "CCc1cccc(-n2c(=O)c3cccnc3n2CC(=O)NCc2ccc(C)cc2)c1", "Potency": "1.68 µM (active)"}, {"smiles": "COCCN1CCNc2nc(CNCc3cnccn3)n(Cc3ccccc3)c2C1=O", "activity change, negative = inhibition": "0% [at 43.1 µM] (inactive)"}, {"smiles": "COc1ccc2nc(C)cc(NCc3cccc(C(F)(F)F)c3)c2c1", "Potency": "2.11 µM (active)"}, {"smiles": "CCOC(=O)C1CCN(c2cc(=O)n(-c3ccccc3Cl)c(=O)[nH]2)CC1", "Potency": "8.41 µM (active)"}, {"smiles": "COc1ccc(C2CC(c3cccs3)=NN2C(=O)c2ccc(Br)o2)cc1", "note": "(stereo unspecified)", "Potency": "5.31 µM (active)"}, {"smiles": "COc1cc2nc(NCc3ccc(C)cc3)n3nc(-c4ccccc4)nc3c2cc1OC", "Potency": "0.266 µM (active)"}, {"smiles": "O=C(N/N=C/c1ccccn1)c1ccccc1", "activity change, negative = inhibition": "-1.81% (inactive)"}, {"smiles": "Cc1ccc(C)c(-c2cc3c(=O)n(CCNC(=O)c4cccc(F)c4)ccn3n2)c1", "activity change, negative = inhibition": "-22.4% (inactive)"}, {"smiles": "COc1ccc(C(=O)N2CCC(c3nc(C4CCOCC4)no3)CC2)cn1", "activity change, negative = inhibition": "2.15% (inactive)"}, {"smiles": "COc1ccc(CNC(=O)C2CCN(C(=O)c3cc4c(=O)[nH]c(C)cn4n3)CC2)cc1", "activity change, negative = inhibition": "2.01% (inactive)"}, {"smiles": "Cc1onc(-c2ccc(Cl)cc2)c1-c1ccnn1S(=O)(=O)c1ccc(Cl)cc1", "Potency": "1.88 µM (active)"}, {"smiles": "COc1ccccc1NC(=O)CSc1nc2c(oc3ccccc32)c(=O)n1-c1ccc(C)cc1", "Potency": "15 µM (active)"}, {"smiles": "CCOc1ccc(-n2nc3cc(C)c(NC(=O)c4cc(OCC)c(OCC)c(OCC)c4)cc3n2)cc1", "activity change, negative = inhibition": "57.9% (inactive)"}, {"smiles": "COc1ccc(NC(=O)O[C@@H]2CC[C@]3(C)C(CC[C@@H](O)[C@H]3CC(=O)NCc3ccccc3OC)[C@]2(C)CO)cc1", "note": "(stereo partly specified)", "Potency": "6.68 µM (active)"}, {"smiles": "COCCOCC1(CNC(=O)c2cnccn2)C[C@@H](O)[C@@H](O)C1", "note": "(stereo partly specified)", "activity change, negative = inhibition": "54.4% [at 43.1 µM] (inactive)"}, {"smiles": "COc1ccc2c(c1)CCc1c-2n[nH]c1C(=O)N1CCc2c(nc3cc(-c4ccccc4)[nH]n3c2=O)C1", "activity change, negative = inhibition": "18.7% (inactive)"}, {"smiles": "CCNC(=O)N1CC[C@H]2CC(=O)N([C@H](C(N)=O)C(C)C)CC[C@H]2C1", "activity change, negative = inhibition": "37.8% [at 43.1 µM] (inactive)"}]}]}
